For part of these data: Results with a measured potency or affinity are listed apart.

Holding throughout (parameters): scale not given: direction of the effect not stated beside the values
In experiment [1] the target is Protein translocase subunit SecA (Escherichia coli (strain K12)) (UniProt P10408). In words: Assay to Identify E. coli SecA ATPase Inhibitors. As to conditions: 30 µM. It is filed as functional.
Experiment [2] deals with T1, Ubiquitin-activating enzyme e1, putative (Leishmania donovani (strain BPK282A1)) (UniProt E9BSI1).
T1 sequence (whole entry): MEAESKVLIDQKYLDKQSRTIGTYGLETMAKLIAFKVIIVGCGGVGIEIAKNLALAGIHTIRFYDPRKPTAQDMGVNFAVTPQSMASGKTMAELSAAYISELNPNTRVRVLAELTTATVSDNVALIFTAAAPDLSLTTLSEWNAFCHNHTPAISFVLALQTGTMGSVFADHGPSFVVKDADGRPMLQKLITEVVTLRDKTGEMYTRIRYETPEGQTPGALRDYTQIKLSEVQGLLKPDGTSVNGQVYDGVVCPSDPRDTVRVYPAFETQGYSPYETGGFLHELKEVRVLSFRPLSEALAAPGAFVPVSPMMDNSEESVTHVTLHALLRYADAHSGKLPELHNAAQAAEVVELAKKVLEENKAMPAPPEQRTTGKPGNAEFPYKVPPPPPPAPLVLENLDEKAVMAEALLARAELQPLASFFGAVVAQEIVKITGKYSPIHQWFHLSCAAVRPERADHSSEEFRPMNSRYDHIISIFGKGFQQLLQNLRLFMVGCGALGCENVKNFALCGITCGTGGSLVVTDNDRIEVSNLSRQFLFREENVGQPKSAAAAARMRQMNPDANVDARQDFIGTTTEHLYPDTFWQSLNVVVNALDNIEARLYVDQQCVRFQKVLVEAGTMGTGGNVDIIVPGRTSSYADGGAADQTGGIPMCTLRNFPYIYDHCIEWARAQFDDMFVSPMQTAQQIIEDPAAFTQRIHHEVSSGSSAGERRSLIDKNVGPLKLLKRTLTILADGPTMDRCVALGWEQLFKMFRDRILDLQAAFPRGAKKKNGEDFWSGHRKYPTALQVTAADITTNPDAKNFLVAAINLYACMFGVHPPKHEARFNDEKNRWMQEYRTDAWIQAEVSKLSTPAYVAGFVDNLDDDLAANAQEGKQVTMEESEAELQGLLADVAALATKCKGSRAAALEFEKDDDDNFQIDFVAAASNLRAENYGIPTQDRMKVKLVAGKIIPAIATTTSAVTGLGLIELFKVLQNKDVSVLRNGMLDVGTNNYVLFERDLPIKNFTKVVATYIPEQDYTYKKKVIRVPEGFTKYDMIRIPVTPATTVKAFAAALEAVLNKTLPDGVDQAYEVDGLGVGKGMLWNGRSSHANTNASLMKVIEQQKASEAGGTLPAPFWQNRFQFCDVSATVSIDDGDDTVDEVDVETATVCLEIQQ
Kind of experiment: Leishmania donovani Ubiquitin Activating Enzyme (LdE1). It counts as functional. To be noted: 30 µM.

The target in experiment [3] is AMP-activated protein kinase, AMPK (Homo sapiens) (UniProt P54646+O43741+P54619+Q9UGJ0+Q9Y478+Q13131+Q9UGI9). In words: AMP-dependent Kinase enzyme assay. An in vitro enzyme assay that detects ADP turnover that is directly proportional to AMPK activity. This uses naive AMPK that is activated during the assay with MK-8722. It is filed as functional. As to conditions: 30 µM.

For experiment [4], the target named is Sialic acid-binding Ig-like lectin 9 (Homo sapiens) (UniProt Q9Y336). In words: Hs-Siglec9 ALPHAscreen SOP 20170721. To be noted: 10 µM. Background: Alpha assays give light when donor and acceptor beads are brought close together.
Another experiment relates to Trypanosoma cruzi. Kind of experiment: Trypanosoma cruzi phosphomannomutase and mannose-1-phosphate guanylyltransferase assay. It is filed as functional. As to conditions: 10 µM.
Experiment [5] concerns the target T2, Arginase-2, mitochondrial (Homo sapiens) (UniProt P78540).
T2 sequence (whole entry): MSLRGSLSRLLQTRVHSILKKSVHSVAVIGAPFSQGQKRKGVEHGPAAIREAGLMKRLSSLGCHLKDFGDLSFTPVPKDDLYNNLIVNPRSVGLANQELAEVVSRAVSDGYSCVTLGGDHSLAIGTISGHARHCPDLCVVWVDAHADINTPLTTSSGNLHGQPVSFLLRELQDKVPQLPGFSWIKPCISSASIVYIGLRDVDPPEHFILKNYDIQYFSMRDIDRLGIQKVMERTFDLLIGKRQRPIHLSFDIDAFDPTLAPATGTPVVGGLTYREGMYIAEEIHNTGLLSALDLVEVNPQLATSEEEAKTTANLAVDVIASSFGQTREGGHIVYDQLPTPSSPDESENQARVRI
In words: in vitro enzyme assay to detect the production of urea directly proportional to the activity of Arginase II. Also: in the data most compounds retested in dose-response had high values. As to conditions: 33.3 µM. It counts as functional.

The target of experiment [6] is T3, Proteasome subunit beta (Trypanosoma cruzi) (UniProt O96673).
T3 sequence (whole entry): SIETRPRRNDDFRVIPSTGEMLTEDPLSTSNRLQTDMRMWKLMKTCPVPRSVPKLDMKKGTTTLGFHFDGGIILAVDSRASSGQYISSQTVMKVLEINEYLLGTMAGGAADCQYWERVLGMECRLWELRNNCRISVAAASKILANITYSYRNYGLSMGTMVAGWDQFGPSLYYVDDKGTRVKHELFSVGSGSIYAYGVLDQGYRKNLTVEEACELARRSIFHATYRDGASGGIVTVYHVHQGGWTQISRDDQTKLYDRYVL
In words: Trypanosoma cruzi proteasome chymotrypsin-like activity (TcProtChymo) assay. Also: in the data most compounds retested in dose-response had high values. As to conditions: 9.37 µM. It is filed as functional.

For a further experiment, the species on record is Homo sapiens. Kind of experiment: To identify inhibition of the IFN signalling (Jak-Stat) pathway via expression of an eGFP reporter gene under the control of an IFN-stimulated response element (ISRE) containing MxA promoter. It counts as functional. To be noted: 30 µM. A general note: In a reporter assay the amount or activity of a reporter protein is the signal.

The target in experiment [7] is T4, Tyrosyl-tRNA synthetase, putative (Trypanosoma cruzi (strain CL Brener)) (UniProt Q4DSP6).
T4 sequence (whole entry): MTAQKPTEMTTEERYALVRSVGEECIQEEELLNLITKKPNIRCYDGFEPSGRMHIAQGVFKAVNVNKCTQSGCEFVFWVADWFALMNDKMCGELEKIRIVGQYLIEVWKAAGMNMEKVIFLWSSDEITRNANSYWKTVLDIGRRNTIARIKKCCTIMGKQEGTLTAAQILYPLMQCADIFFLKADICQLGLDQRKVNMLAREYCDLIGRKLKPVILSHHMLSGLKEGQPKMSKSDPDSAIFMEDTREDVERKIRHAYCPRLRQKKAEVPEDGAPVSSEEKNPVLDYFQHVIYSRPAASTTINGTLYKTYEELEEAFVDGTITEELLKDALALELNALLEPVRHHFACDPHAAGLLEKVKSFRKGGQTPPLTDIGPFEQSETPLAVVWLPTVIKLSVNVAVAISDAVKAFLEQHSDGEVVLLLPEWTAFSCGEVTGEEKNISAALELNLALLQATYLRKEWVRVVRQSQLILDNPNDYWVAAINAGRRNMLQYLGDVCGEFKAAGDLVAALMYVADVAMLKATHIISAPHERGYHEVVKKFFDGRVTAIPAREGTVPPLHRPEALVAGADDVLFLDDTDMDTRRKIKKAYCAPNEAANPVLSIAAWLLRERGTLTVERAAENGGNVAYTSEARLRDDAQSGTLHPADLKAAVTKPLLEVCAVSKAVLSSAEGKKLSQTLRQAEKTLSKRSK
In words: Trypanosoma cruzi tyrosyl tRNA synthetase (TcYRS) _High Tyrosine SOP. Also: in the data most compounds retested in dose-response had high values. It counts as functional. To be noted: 30 µM.

For experiment [8], the target named is T4, Tyrosyl-tRNA synthetase, putative (Trypanosoma cruzi (strain CL Brener)). In words: Trypanosoma cruzi tyrosyl tRNA synthetase (TcYRS) SOP. It is filed as functional. To be noted: 30 µM.
Experiment [9] deals with Chromo domain-containing protein 1 (Saccharomyces cerevisiae (strain ATCC 204508 / S288c) (Baker's yeast)) (UniProt P32657). In words: ScCHD-1 Enzyme Inhibition Assay. Also: in the data most compounds retested in dose-response had high values. It is filed as functional. As to conditions: 30 µM.
Chain of Chromo domain-containing protein 1 (Saccharomyces cerevisiae (strain ATCC 204508 / S288c) (Baker's yeast)) (P32657 whole entry, the tested form may be a part): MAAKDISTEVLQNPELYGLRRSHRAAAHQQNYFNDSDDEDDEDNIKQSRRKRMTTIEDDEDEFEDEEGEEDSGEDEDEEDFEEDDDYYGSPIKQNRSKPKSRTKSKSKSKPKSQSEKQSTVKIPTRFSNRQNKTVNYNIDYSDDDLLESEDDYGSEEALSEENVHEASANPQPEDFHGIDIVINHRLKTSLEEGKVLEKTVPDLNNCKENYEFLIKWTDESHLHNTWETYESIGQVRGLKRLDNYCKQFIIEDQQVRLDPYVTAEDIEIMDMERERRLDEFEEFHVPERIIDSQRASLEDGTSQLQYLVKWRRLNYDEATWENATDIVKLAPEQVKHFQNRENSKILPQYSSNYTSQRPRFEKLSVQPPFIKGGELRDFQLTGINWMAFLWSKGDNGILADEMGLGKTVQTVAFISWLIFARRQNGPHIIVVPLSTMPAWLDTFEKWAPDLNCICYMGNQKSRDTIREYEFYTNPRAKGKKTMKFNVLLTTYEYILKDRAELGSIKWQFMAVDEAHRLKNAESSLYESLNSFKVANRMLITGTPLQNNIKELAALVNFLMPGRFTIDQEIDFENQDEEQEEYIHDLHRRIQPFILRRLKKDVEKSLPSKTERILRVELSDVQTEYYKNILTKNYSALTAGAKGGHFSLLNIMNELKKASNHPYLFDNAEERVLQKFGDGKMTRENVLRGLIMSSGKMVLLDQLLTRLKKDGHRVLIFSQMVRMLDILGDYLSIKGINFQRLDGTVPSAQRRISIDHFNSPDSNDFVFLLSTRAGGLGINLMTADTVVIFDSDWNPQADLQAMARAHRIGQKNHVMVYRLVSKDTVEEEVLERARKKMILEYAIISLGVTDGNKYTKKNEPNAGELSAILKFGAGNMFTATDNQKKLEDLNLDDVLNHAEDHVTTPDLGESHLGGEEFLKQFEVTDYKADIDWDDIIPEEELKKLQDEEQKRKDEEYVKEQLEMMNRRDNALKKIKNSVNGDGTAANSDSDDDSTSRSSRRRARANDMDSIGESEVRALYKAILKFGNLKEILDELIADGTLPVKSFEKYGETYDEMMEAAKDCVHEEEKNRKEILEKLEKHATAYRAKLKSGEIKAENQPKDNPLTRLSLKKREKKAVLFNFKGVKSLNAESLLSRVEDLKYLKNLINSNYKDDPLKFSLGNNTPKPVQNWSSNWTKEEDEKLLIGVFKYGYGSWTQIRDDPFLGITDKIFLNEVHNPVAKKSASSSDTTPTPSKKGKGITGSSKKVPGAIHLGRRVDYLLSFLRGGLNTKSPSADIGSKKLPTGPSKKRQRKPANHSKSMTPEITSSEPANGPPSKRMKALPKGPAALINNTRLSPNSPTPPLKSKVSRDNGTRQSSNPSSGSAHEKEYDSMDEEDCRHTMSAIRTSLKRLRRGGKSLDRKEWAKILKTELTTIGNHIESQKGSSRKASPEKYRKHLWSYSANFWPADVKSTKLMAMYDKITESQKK

Chain of Protein translocase subunit SecA (Escherichia coli (strain K12)) (P10408 whole entry): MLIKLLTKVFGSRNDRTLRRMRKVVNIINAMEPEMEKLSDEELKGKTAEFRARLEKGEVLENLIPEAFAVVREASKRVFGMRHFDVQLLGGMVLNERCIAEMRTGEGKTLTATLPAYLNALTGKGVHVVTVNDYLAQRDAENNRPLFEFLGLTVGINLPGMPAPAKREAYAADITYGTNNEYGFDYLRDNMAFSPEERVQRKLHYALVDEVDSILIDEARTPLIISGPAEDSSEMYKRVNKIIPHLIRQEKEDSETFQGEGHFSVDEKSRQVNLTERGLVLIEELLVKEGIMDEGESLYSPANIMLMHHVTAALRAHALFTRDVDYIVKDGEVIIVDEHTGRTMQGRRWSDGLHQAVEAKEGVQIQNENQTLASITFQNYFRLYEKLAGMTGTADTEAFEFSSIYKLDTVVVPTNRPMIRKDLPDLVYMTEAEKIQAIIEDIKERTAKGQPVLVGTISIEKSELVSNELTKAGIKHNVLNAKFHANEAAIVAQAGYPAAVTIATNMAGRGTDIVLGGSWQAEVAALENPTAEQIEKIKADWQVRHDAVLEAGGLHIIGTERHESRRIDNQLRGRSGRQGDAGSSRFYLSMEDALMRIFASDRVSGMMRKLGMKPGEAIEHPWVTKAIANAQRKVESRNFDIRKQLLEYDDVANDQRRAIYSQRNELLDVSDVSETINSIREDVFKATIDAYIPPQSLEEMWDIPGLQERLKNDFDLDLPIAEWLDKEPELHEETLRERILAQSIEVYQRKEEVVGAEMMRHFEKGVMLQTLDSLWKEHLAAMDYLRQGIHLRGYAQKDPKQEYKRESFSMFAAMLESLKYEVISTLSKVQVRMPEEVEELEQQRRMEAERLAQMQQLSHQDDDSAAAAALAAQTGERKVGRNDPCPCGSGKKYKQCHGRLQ
Chain of Sialic acid-binding Ig-like lectin 9 (Homo sapiens) (Q9Y336 whole entry): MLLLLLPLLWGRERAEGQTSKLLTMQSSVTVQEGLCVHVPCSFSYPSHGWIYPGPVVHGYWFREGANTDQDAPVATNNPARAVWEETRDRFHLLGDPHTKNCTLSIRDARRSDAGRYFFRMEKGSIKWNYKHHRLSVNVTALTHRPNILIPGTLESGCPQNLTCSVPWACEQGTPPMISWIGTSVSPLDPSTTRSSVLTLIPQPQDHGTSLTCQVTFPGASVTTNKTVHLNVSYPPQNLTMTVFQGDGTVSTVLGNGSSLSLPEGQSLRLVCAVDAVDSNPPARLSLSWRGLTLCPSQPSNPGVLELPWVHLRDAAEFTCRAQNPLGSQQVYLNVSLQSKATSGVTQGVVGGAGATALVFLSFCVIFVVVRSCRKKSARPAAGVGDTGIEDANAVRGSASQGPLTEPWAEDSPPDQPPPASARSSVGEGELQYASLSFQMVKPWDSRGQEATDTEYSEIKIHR

For `COc1cc2nc3n(c(=O)c2cc1OC)CCN(C)CC3`, the Percent Effect is -7.78% in experiment [1]; 1.35% in experiment [2]; 11.9% in experiment [3]; 1.61% in [4]; -3.56% in the experiment with Trypanosoma cruzi; -3.48% in experiment [5]. The Percent Effect was 0.312% in [6]; 0.926% in the experiment filed under Homo sapiens; 2.15% in [7]; 3.9% in experiment [8]; -5.62% in experiment [9].
Turning to `CCN(CC)c1ccc(C(=O)NCc2cccnc2-n2cncn2)cn1`, the Percent Effect in experiment [1] was -0.491%; in experiment [2] it was 8.11%; in experiment [3] it was -12.6%; in experiment [4] it was 48.7%; in the experiment with Trypanosoma cruzi it was 1.86%; in [5], 18.6%. For the same molecule, the Percent Effect in experiment [6] is 8.84%; in the experiment filed under Homo sapiens, 19.1%; in experiment [7], 2.15%; in experiment [8], 11.1%; in experiment [9] it was -5.91%.
With `Cc1noc(NC(=O)c2ccc(Br)cc2)n1`, the Percent Effect in [1] was -5.08%; in experiment [2], 26.3%; in [3] it was -4.88%; in experiment [4] it was 4.49%; in the experiment on Trypanosoma cruzi, 6.44%; in [5], 1.44%. Also, the Percent Effect in experiment [6] is 16.3%; in the experiment filed under Homo sapiens it was 70%; in experiment [7] it was 8.37%; in experiment [8], 28.4%; in experiment [9], -5.14%.
Take `Cc1cccc(NC2CCN(C(=O)Nc3cccc4[nH]ccc34)CC2)n1`: the Percent Effect in experiment [1] is -6.98%; in experiment [2], 17.7%; in experiment [3], -19.6%; in experiment [4], 10.2%; with Trypanosoma cruzi it was 6.7%; in experiment [5] it was -7.22%. The Percent Effect was 3.85% in experiment [6]; -7.19% in the experiment filed under Homo sapiens; 4.43% in experiment [7]; 16.5% in [8]; -8.65% in [9].
On to `NC(=O)N1CCC2(CCN(Cc3cccc(F)c3)CC2)CC1`, for which the Percent Effect in experiment [1] is -2.86%; in experiment [2], 5.2%; in experiment [3], -0.226%; in experiment [4], 14.9%; in the experiment on Trypanosoma cruzi, 1.67%; in experiment [5] it was -9.65%. For the same molecule, the Percent Effect in [6] was 14.3%; in the experiment filed under Homo sapiens it was 5.51%; in experiment [7] it was 5.38%; in experiment [8], 11.1%; in experiment [9] it was -1.58%.
Take `Cc1noc(-c2ccc(N3CCCC(C(=O)N4CCSCC4)C3)nc2)n1` (centres undefined): the Percent Effect in experiment [1] was -5.7%; in [2] it was -2.74%; in [3], 24%; in [4], 1.74%; in the experiment with Trypanosoma cruzi it was -3.92%; in [5] it was -1.36%. Further, the Percent Effect in experiment [6] is 6.57%; in the experiment filed under Homo sapiens, -0.682%; in experiment [7], 1.07%; in experiment [8], 2.5%; in experiment [9], -3.84%.
`COCC1Cn2nnc(-c3cnn(C)c3)c2CN1Cc1ccc(C)s1` (centres undefined): the Percent Effect is -0.562% in experiment [1]; 10.8% in experiment [2]; 12% in experiment [3]; -1.82% in experiment [4]; 1.37% in the experiment with Trypanosoma cruzi; 18.3% in experiment [5]. For the same molecule, the Percent Effect in experiment [6] was -0.0845%; in the experiment listed under Homo sapiens it was 48.1%; in experiment [7], 6.93%; in [8] it was 6.1%; in experiment [9] it was -4.26%.
On to `CC1(C)CC(N(Cc2ccccc2)Cc2cccnc2)CC(C)(C)N1`, for which the Percent Effect in experiment [1] is -8.83%; in experiment [2] it was 17.6%; in [3] it was -4.84%; in [4] it was 9.22%; in the experiment on Trypanosoma cruzi, 5.73%; in experiment [5], -6.73%. In addition, the Percent Effect in experiment [6] was 7.8%; in the experiment filed under Homo sapiens it was -4.57%; in [7], 6.45%; in experiment [8] it was 9.09%; in [9], -29.8%.
As for `O=S(=O)(NCC1(O)CCOc2ccccc21)c1cccs1` (centres undefined), the Percent Effect in experiment [1] was -8.36%; in [2], 0%; in [3], 3.61%; in experiment [4] it was -4.67%; in the experiment with Trypanosoma cruzi, -3.72%; in experiment [5] it was -0.455%. The Percent Effect stood at 5.86% in experiment [6]; 8.26% in the experiment filed under Homo sapiens; 1.07% in [7]; 5% in experiment [8]; 0.9% in experiment [9].

Source of the values: ChEMBL document CHEMBL3988442, “University of Dundee, Small-Polar-MMV Screening Library” (2021).
